Source: PubChem
Sampled rows, rich in hits. Any-hit rate of the full collection: about 10%.
3T3 cytotox – Cytotoxic Profiling in NIH 3T3 Cell Line of Diverse Libraries Using Quantitative High-Throughput Screening; NIH 3T3 viability, CellTiter-Glo ATP luminescence, 48-72 h; Potency, µM (titrated, usually from 96.7 µM), inactives show at the highest dose activity change, negative = cytotoxicity, usual class: inhibitors; 94,000 tested, 4.3% active; AID 1345082, 2018; further: on the % scale 0 is the no-effect control and ±100 the full control effect; nearly all actives have a fitted effect of over 55% in size
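Cytotoxicity was measured by CellTiter-Glo ATP luminescence after 48 or 72 h compound exposure at 37 °C. Mouse NIH 3T3 fibroblasts were seeded at 400 cells/well and dosed by 23 nL pin transfer.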
GPT2 inhibitor – Primary qHTS assay for inhibitors of Glutamate pyruvate transaminase 2 (GPT2). Alanine aminotransferase 2 (Homo sapiens), Q8TD30. Recombinant GPT2, coupled pyruvate oxidase/HRP Amplex Red fluorescence. Potency, µM (doses to about 57.7 µM), for the others: top-dose activity change, negative = inhibition, most hits filed as inhibitors. 100,000 tested, 0.25% active. AID 1671188, 2021; further: on the % scale 0 is the no-effect control and ±100 the full control effect; nearly all actives have a fitted effect of over 60% in size
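Inhibition is scored from Amplex Red fluorescence generated when pyruvate oxidase and HRP act on pyruvate released by GPT2. Reactions contain 10ng/uL enzyme, 250uM a-KG and 2mM L-alanine and run 30 min at room temperature.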
HEK293 tox – Cytotoxic Profiling in HEK 293 Cell Line of Diverse Libraries Using Quantitative High-Throughput Screening. HEK 293 viability, ATP luminescence (CellTiter-Glo), 48-72 h. Potency, µM (doses to about 115 µM), inactives show at the top dose activity change, negative = cytotoxicity, actives largely listed as inhibitors. 94,000 tested, 6.6% active; further: on the % scale 0 is the no-effect control and ±100 the full control effect; nearly all actives have a fitted effect of over 60% in size
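CellTiter-Glo luminescence (cellular ATP) was read after 48 or 72 hr of compound exposure at 37 degree Celsius. Cells were HEK 293 plated at 250 cells/well.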
NPR1 antag – Natriuretic polypeptide receptor (hNpr1) antagonism - Primary qHTS | HEK293 hNpr1 GloSensor cGMP, ANP-stimulated luminescence | Potency, µM (highest dose often 46.3 µM), without a hit: at the highest dose activity change, negative = inhibition, most hits filed as inhibitors | 76,000 tested, 1.6% active | AID 1347048, 2019; calls by dose curve; further: on the % scale 0 is the no-effect control and ±100 the full control effect; nearly all actives have a fitted effect of over 60% in size
Target sequence (P16066 whole entry, looked up): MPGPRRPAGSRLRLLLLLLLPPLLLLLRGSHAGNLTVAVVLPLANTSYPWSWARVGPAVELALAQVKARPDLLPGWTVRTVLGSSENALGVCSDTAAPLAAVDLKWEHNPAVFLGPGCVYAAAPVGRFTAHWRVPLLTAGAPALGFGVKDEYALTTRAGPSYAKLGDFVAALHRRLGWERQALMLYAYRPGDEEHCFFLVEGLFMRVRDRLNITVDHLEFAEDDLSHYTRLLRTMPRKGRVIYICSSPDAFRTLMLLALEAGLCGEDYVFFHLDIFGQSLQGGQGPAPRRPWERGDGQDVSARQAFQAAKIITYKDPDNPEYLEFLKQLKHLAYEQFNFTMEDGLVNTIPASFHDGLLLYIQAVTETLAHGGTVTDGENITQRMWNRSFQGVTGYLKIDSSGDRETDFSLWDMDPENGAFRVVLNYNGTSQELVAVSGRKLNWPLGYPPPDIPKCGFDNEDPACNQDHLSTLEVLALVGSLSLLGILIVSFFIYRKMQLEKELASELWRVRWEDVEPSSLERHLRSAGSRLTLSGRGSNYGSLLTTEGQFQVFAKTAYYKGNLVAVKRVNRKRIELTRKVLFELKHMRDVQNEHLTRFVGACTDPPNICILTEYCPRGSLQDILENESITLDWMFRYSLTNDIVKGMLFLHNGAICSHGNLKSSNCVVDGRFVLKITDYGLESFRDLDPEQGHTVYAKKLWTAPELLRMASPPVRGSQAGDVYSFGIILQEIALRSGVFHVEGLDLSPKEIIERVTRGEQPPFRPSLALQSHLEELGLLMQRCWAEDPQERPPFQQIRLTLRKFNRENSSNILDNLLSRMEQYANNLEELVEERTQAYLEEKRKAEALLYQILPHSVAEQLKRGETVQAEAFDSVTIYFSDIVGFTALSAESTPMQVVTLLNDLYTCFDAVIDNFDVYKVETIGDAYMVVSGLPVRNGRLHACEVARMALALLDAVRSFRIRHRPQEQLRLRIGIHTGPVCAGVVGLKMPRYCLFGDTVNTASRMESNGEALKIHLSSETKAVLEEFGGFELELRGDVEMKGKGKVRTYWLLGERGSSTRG
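Compound pre-incubated 30 min at room temperature on GloSensor-loaded HEK293 cells stably carrying hNpr1 and the pGS-40F cGMP biosensor. Stimulation uses hNppA at 0.1 nM final; luminescence is taken at baseline and 20 min post-agonist.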
FLuc inh-1 – Firefly luciferase inhibition profiling of diverse chemical library using quantitative high-throughput screening; Luciferin 4-monooxygenase (Photinus pyralis), P08659; purified P. pyralis luciferase, luminescence, biochemical; Potency, µM (doses to about 115 µM), usual class: inhibitors; 76,000 tested, 2.5% active; AID 1347043, 2019; further: on the % scale 0 is the no-effect control and ±100 the full control effect; nearly all actives have a fitted effect of over 65% in size
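Inhibitors were tested against purified firefly luciferase in a biochemical, low-substrate format (both substrates at 10uM) and luminescence measured with a CCD imager.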
FLuc SDR no ATP – Firefly luciferase (FLuc-C-HiBiT) SDR gain of signal screen - without ATP. shares compounds with FLuc inh-1. Purified FLuc-C-HiBiT, Nano-Glo HiBiT luminescence, no ATP. Potency, µM (doses to about 32.7 µM), for the others: at the top dose activation (signal gain), actives largely listed as activators. 1,300 tested, 7.8% active. AID 1963318, 2024; further: nearly all actives have a fitted effect of over 55% in size
FLuc SDR ATP – Firefly luciferase (FLuc-C-HiBiT) SDR gain of signal screen - plus ATP | AID 1963319, 2024 | 1,300 tested, 8.7% active | shares compounds with FLuc inh-1 | Potency, µM (series often up to 32.7 µM), without a hit: top-dose activation (gain of signal), hits mostly activators | purified FLuc-C-HiBiT + ATP, HiBiT complementation luminescence;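 further: signal reports ligand binding via conformational change of the enzyme rather than luciferase catalysis; % of control where 0% means no effect; nearly all actives have a fitted effect of over 55% in size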
FLuc inh-2 – Firefly luciferase (FLuc-C-HiBiT) enzymatic inhibition screen - Functional assay | 1,300 tested, 42% active | purified FLuc-C-HiBiT enzyme, luciferin luminescence | shares compounds with FLuc inh-1 | Potency, µM (top dose mostly 32.7 µM), without a hit: at the top dose activity change, negative = inhibition, most hits filed as inhibitors; further: on the % scale 0 is the no-effect control and ±100 the full control effect; nearly all actives have a fitted effect of over 70% in size
* marks the source's active call; other numbers are inactive results; i = inactive; ? = inconclusive; · = no result shown; [ ] = dose if it differs, or a comment. Unless noted, the call rests on the fitted dose curve; in most records, active means well fitted curve in the direction sought with a large enough effect; inconclusive means small, poorly fitted or top-dose-only effect, or another doubt; inactive means no such curve, though single readings can be large; an effect the other way counts as inactive or inconclusive. Potency means the concentration at half of the fitted maximal effect.

SMILES	3T3 cytotox	GPT2 inhibitor	HEK293 tox	NPR1 antag	FLuc inh-1	FLuc SDR no ATP	FLuc SDR ATP	FLuc inh-2
CC(=O)N1CCC2(CC1)CC(N(Cc1ccc(F)cc1)C1CC1)CCO2 (centres undefined)	4%	i	-11%	4%	i	·	·	·
CN(C)c1cccc(C(=O)NC2CCN(c3cc(-c4ccc(Cl)cc4)[nH]n3)C2)c1 (centres undefined)	?	-31%	?	-29%	13µM*	10%	?	?
COc1ccc2nc(CO[C@H]3CN(Cc4ncccc4C)C[C@H]3F)[nH]c2c1	?	-7%[88.5 µM]	?	5%[70.6 µM]	i	·	·	·
Cc1[nH]cnc1CN1CCNc2cc(Nc3ccccc3)ncc2C1	?	2%[88.5 µM]	?	-5%[70.6 µM]	6.3µM*	27%[49.3 µM]	16%[49.3 µM]	?
CN(Cc1nccs1)c1ccc(-c2nc(-c3ccccc3F)no2)cn1	-5%	-3%	?	?	2.8µM*	15%	17%	?
NC1CCc2n[nH]c(=O)n2CC1 (centres undefined)	i	i	3%	6%	i	·	·	·
Cc1cc(C)c(C(=O)N2CCCC(Nc3ccccc3)C2)cc1C (centres undefined)	?	1%	?	?	i	·	·	·
CCOC(=O)c1ccc(NC(=O)c2nsc3ccccc23)cc1	·	·	·	·	·	26%	20%	3.5µM*
O=C(C1CC1)N1CCN(C(=O)N2CC3CC(C2)[C@H]2CCCC(=O)N2C3)CC1 (some centres undefined)	-7%	4%	-5%	2%	i	·	·	·
CCCCC(=O)Nc1cccc(-c2nc3ccccc3s2)c1	·	·	·	·	·	16%	12%	?
Cc1ccc(-c2cc3c(=O)n(CCNC(=O)c4cccc(C#N)c4)ccn3n2)c(C)c1	35µM*	i	45µM*	?	2µM*	?	?	3.1µM*
COc1ccc2cc(-c3nc4ccc(C(=O)O)cc4[nH]3)c(=O)oc2c1	·	·	·	·	·	0.79µM*	0.02µM*	0.016µM*
CC(C)c1noc(-c2cn(C3CCN(C(=O)c4ccc5c(c4)OCO5)CC3)nn2)n1	-20%	i	?	0%	i	·	·	·
CCc1ccc(Nc2nc(-c3ccccc3F)no2)cc1	?	-14%	?	13µM*	2.5µM*	20%	19%	6.2µM*
CCCCOc1nc(N)c2[nH]c(=O)n(Cc3cccc(CC(=O)OC)c3)c2n1	·	·	·	·	·	11%	7%	2%
CN(C(=O)OC(C)(C)C)c1ccc(-c2nc3ccccc3s2)cc1	·	·	·	·	·	1.4µM*	0.35µM*	0.099µM*
Cc1ccc2oc(=O)c(-c3nc(-c4cccs4)no3)cc2c1	·	·	·	·	·	14%	13%	-14%
CCCn1ncc(C(=O)N2CCOCC2CC(=O)N2CCSCC2)c1C (centres undefined)	2%	2%	i	1%	i	·	·	·
COc1ccccc1Nc1ccnc(N2CCCC(C(=O)NC3CCOC3)C2)n1 (centres undefined)	?	3%	?	·	·	·	·	·
CNC(=O)c1cc(-c2ccc(F)cc2OC)cc2c1OCCN2Cc1cccnc1	?	-5%[88.5 µM]	?	-6%[70.6 µM]	i	·	·	·
COc1cc(OC)cc(C(=O)Nc2ccc(-c3nc4ccccc4s3)cc2C)c1	·	·	·	·	·	13%	11%	3%
Cc1ccc(NC(=O)C2CCN(c3nc(-c4ccc(C(C)C)cc4)no3)CC2)c(Cl)c1	·	·	·	·	·	18%	?	?
FC(F)(F)c1cc(-c2nc3ccccc3s2)cc(C(F)(F)F)c1	·	·	·	·	·	13%	12%	?
O=C(c1ccccn1)N1CCC(Oc2ccc(-c3noc(-c4ccccc4)n3)cc2)C1 (centres undefined)	?	-21%	22µM*	-21%	11µM*	13%	14%	?
COc1ccc2nc(-c3ccc(Oc4ccccc4)cc3)sc2c1	·	·	·	·	·	28%	?	11µM*
SMILES	3T3 cytotox	GPT2 inhibitor	HEK293 tox	NPR1 antag	FLuc inh-1	FLuc SDR no ATP	FLuc SDR ATP	FLuc inh-2
CN(C)S(=O)(=O)N1CC(c2nc(Cc3cccnc3)no2)C1	-21%	-28%	-7%	·	·	·	·	·
CCc1ccc(-c2nc(CSCC(=O)NCc3ccc(C)cc3)c(C)o2)cc1	·	·	·	·	·	19%	12%	?
Cc1ccc(-c2nnc(SCc3ccccc3)o2)cc1	·	·	·	·	·	15%	18%	?
CCN1CCN(C(=O)c2cc3n(n2)CC(c2ccc(Br)cc2)OC3)CC1 (centres undefined)	?	-34%	?	-25%	i	·	·	·
O=C(O)c1cccc(-c2noc(-c3cccc(C(F)(F)F)c3)n2)c1	·	·	·	·	·	?	0.039µM*	0.016µM*
COc1ccc2cc(C3CN(C(=O)Cc4ccc(O)cc4)CCO3)ccc2c1 (centres undefined)	?	-10%	?	?	8.9µM*	21%	17%	?
c1cncc(Nc2cc3c(cn2)CN(Cc2ccn[nH]2)CCN3)c1	·	·	·	·	·	21%[49.3 µM]	14%[49.3 µM]	?
CCC[C@H](C)Oc1nc(N)c2[nH]c(=O)n(CCCCCN3CCCCC3)c2n1	·	·	·	·	·	13%	9%	-3%
CC(Oc1ccccc1F)C(=O)Nc1ccc(-c2nc3ccccc3s2)cc1 (centres undefined)	·	·	·	·	·	16%	11%	?
CCCCn1c(=O)[nH]c2cccnc21	-12%[174 µM]	?	1%[230 µM]	13%[70.6 µM]	i	·	·	·
Cc1ccc(C2Cn3nnc(C(=O)NCc4ccc(F)cc4Cl)c3CO2)cc1 (centres undefined)	?	-7%	?	-17%	i	·	·	·
